A short description of experiment [1]: optical density shifts of acrAB sulA E. coli – strain DRC41, OD650, 48 h, E. coli filamentation inducer project, primary screen (AID 1152).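 Further: E. coli MC1000 strain DRC41 lacking acrAB efflux pump and sulA.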 To be noted: higher = more signal, called active from +8 up or from −8 down.
A short description of experiment [2]: probe aLefty1 binding on compound microarray – biochemical, small-molecule microarray, 635/667 nm fluorescence, primary screen (AID 1153).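 Further: score merges spot fluorescence with signal-to-noise ratio from the scanned slide images.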 To be noted: higher = more signal.
Experiment [3] can be described thus: plasmodial surface anion channel blockers, osmotic lysis – cell-based, P. falciparum Indochina, OD700, 1 h, primary screen (AID 1154). To be noted: P. falciparum Indochina infected RBC osmotic lysis, higher = more signal, called active from +8 up or from −8 down.
Experiment [4] in a line: plasmodial surface anion channel blockers, osmotic lysis – cell-based, P. falciparum Indochina, OD700, 2 h, primary screen (AID 1155).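 Further: lysis reports solute entry through the parasite surface anion channel PSAC.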 To be noted: P. falciparum Indochina infected erythrocytes, higher = more signal, called active from +8 up or from −8 down.
Experiment [5] can be described thus: changes in parasitized red cell lysis, either direction – P. falciparum Indochina, OD700, 3 h, PSAC antagonist project, primary screen (AID 1156). To be noted: P. falciparum-infected erythrocytes, osmotic lysis, higher = more signal, called active from +8 up or from −8 down.
Experiment [6] can be described thus: plasmodial surface anion channel blockers, osmotic lysis – cell-based, P. falciparum Indochina, OD700, 18 h, primary screen (AID 1157). To be noted: P. falciparum Indochina infected erythrocytes, osmotic lysis OD700, 18 h; higher = more signal, called active from +8 up or from −8 down.
The nature of experiment [7]: S6 kinase pathway phospho-S6 level changes – cell-based, A549, cytoblot, luminescence, serum-stimulated, primary screen (AID 1158).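 Further: serum-stimulated A549 lung adenocarcinoma cells; signal is phosphorylated S6 detected by cytoblot immunostaining with HRP secondary.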 To be noted: 5 h, higher = more signal.
For experiment [8], the target named is NADPH oxidase 2 (Homo sapiens) (UniProt P04839). The experiment in a line: compounds shifting NOX2 Amplex Red fluorescence – cell-based, HEK293-NOX2, PMA-stimulated, NOX inhibitor project, primary screen (AID 1159). Further: test concentration not given here. To be noted: 45 min, higher = more signal, called active from +8 up or from −8 down.
In experiment [9] the target is NADPH oxidase 4 (Homo sapiens) (UniProt Q9NPH5). The experiment can be described thus: compounds shifting NOX4 Amplex Red fluorescence – cell-based, HEK293-NOX4, tetracycline-induced, NOX inhibitor project, primary screen (AID 1160). To be noted: HEK293-NOX4, Amplex Red H2O2 fluorescence, 45 min; higher = more signal, called active from +8 up or from −8 down.
Experiment [10] concerns the target NADPH oxidase 5 (Homo sapiens) (UniProt Q96PH1). The experiment can be described thus: compounds shifting NOX5 Amplex Red fluorescence – cell-based, HEK293-NOX5, NOX inhibitor project, primary screen (AID 1161). To be noted: HEK293-NOX5, ionomycin, 45 min, higher = more signal.
Experiment [11] can be described thus: compound effects on lung adenocarcinoma cell viability – A549, calcein-AM fluorescence, 48 h, basal, profiling panel (AID 1162). Further: test concentration not given here. To be noted: higher = more signal.
Experiment [12] can be described thus: compound effects on differentiated 3T3-L1 adipocyte viability – cell-based, 3T3-L1 adipocytes, calcein-AM fluorescence, 48 h, basal, profiling panel (AID 1163). Further: test concentration not given here. To be noted: 3T3-L1 adipocytes viability, higher = more signal.
Experiment [13] is described as follows: compound effects on hepatocellular carcinoma cell viability – HepG2, calcein-AM fluorescence, 48 h, basal, profiling panel (AID 1164). Further: test concentration not given here. To be noted: higher = more signal.
A short description of experiment [14]: compound effects on multiple myeloma cell viability – MM1S, calcein-AM fluorescence, 48 h, basal, profiling panel (AID 1165).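 Further: viability of MM1S multiple myeloma cells under basal unstimulated conditions; test concentration not given here.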 To be noted: higher = more signal.
Experiment [15] can be described thus: calcein-AM signal in unstimulated myeloma cells – cell-based, calcein-AM fluorescence, 48 h, PK04 Diversity Set, profiling panel (AID 1166).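 Further: cells grown under basal conditions without added stimulus; test concentration not given here.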 To be noted: RPMI8226 myeloma viability, higher = more signal.
Experiment [16] is described as follows: JC-1 mitochondrial signal, unstimulated HepG2 cells – cell-based, JC-1 fluorescence, 24 h, 100 nL compound, profiling panel (AID 1167). Further: test concentration not given here. To be noted: HepG2 mitochondrial potential, higher = more signal.
A short description of experiment [17]: JC-1 mitochondrial signal, unstimulated adipocytes – cell-based, JC-1 fluorescence, 3T3-L1 adipocytes, 24 h, 100 nL compound, profiling panel (AID 1168). Further: test concentration not given here. To be noted: JC-1 mitochondrial fluorescence, higher = more signal, called active from +8 up or from −8 down.
Experiment [18] is described as follows: JC-1 mitochondrial signal, unstimulated myeloma cells – cell-based, JC-1 fluorescence, RPMI8226, 24 h, 100 nL compound, profiling panel (AID 1169). Further: test concentration not given here. To be noted: JC-1 mitochondrial potential fluorescence, higher = more signal.
The nature of experiment [19]: JC-1 mitochondrial signal, unstimulated MM1S myeloma – cell-based, JC-1 fluorescence, 24 h, 100 nL compound, profiling panel (AID 1170). Further: test concentration not given here. To be noted: MM1S mitochondrial potential, higher = more signal.
A short description of experiment [20]: resazurin metabolic signal in A549 cells – cell-based, resazurin fluorescence, 24 h, PK04 Diversity Set, profiling panel (AID 1171). Further: test concentration not given here. To be noted: A549 viability, higher = more signal, called active from +8 up or from −8 down.

The structures appear in SMILES notation. Activity calls are given as the source filed them.

NADPH oxidase 5 (Homo sapiens), sequence (Q96PH1 whole entry, looked up): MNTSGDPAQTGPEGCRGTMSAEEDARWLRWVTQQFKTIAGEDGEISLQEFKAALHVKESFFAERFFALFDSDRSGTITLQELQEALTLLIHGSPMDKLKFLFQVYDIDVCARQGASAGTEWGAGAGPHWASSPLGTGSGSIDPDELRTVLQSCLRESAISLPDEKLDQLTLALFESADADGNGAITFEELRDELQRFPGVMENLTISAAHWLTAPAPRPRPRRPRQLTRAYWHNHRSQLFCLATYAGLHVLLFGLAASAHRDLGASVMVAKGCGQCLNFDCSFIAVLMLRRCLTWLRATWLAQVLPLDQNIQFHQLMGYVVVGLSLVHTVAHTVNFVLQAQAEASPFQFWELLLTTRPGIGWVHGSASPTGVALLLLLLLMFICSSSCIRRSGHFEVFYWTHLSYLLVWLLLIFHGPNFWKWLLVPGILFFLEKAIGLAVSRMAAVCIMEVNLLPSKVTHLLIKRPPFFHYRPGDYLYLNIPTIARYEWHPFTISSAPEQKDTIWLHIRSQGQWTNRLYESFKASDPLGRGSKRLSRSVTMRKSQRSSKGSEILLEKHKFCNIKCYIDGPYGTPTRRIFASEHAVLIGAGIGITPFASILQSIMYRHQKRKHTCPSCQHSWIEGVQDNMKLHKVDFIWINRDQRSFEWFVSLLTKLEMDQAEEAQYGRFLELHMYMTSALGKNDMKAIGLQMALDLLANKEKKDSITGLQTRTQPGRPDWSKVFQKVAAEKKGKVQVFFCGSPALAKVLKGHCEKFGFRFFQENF
NADPH oxidase 4 (Homo sapiens), sequence (Q9NPH5 whole entry, looked up): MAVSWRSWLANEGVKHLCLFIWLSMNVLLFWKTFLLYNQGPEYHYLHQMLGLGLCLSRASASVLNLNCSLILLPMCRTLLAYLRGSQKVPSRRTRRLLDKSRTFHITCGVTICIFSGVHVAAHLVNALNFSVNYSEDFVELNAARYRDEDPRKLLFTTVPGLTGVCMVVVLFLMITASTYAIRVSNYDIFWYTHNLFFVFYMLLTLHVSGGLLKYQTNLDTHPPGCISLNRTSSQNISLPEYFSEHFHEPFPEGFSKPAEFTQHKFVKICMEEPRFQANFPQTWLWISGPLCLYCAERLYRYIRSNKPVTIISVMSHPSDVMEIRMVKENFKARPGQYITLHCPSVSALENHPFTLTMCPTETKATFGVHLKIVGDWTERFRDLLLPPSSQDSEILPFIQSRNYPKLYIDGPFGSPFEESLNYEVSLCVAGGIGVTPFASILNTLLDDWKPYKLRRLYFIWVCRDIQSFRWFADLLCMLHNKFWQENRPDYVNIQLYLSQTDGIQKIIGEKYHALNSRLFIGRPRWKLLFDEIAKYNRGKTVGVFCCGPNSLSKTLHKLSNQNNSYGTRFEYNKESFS
NADPH oxidase 2 (Homo sapiens), sequence (P04839 whole entry, looked up): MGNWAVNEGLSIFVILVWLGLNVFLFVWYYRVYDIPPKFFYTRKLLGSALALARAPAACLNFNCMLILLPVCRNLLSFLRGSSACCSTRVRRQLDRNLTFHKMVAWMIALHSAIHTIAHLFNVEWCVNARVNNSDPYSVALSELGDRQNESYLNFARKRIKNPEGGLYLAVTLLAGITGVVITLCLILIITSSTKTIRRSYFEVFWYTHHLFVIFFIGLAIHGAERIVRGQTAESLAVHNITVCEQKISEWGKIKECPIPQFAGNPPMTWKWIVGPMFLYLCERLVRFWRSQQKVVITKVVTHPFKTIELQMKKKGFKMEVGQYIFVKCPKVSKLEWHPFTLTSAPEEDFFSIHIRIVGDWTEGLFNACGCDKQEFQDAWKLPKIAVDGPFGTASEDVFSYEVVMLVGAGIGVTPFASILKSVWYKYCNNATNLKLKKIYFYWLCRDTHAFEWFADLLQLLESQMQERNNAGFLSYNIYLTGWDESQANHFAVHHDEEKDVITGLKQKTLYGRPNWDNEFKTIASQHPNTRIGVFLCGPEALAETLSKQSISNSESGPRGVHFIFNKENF

As to `O=C1OCCC=C[C@H]2OC34C=CCN(c5ccc6ccccc6c5)C(=O)[C@H]3N(CCO)C(=O)[C@@H]4C12` (stereo not given in full), the z-score is -0.701 (inactive) in experiment [1]; 0.809 (inactive) in experiment [3]; 0.791 (inactive) in experiment [4]; 1.11 (inactive) in [5]; 0.332 (inactive) in [6]; -0.366 in experiment [7]. Also, the z-score in experiment [8] is 1.47 (inactive); in experiment [9], -0.0539 (inactive); in experiment [10] it was 2.41; in [11], 0.327; in experiment [12], -0.423; in [13], 0.0955. Besides, the z-score in experiment [14] was 0.508; in [15] it was 0.037; in experiment [16], -0.409; in experiment [17], -0.502 (inactive); in [18], 0.122; in experiment [19], 0.611. Moreover, in experiment [20], the z-score is -0.751 (inactive). The composite z-score in experiment [2] is -0.815.
As to `CCCCCCc1nc(Cc2cc(OC)c(OC)c(OC)c2)cc2c1[Si](C(C)C)(C(C)C)O[C@H]2c1ccccc1`, the z-score in experiment [1] is -1.42 (inactive); in [3], 0.612 (inactive); in [4], 0.482 (inactive); in experiment [5], 0.491 (inactive); in [6], -0.23 (inactive); in experiment [7] it was -0.147. Moreover, the z-score in experiment [8] was -0.472 (inactive); in [9], -0.137 (inactive); in experiment [10], -1.73; in experiment [11], -0.106; in experiment [12], -0.267; in experiment [13], -0.492. In addition, the z-score in experiment [14] was -1.09; in experiment [15] it was -3.49; in [16], 1.03; in experiment [17] it was -0.462 (inactive); in experiment [18], -0.566; in experiment [19], -0.116. Besides, in experiment [20], the z-score was 2.45 (inactive). This compound also returned a composite z-score in [2] of 0.092.
As to `CN1C(=O)C2C(C1=O)C1C=C(CCCO)C2C(C2CC2)N1Cc1cccc(OC(F)(F)F)c1` (stereo not given), the z-score is -0.771 (inactive) in experiment [1]; 1.34 (inactive) in [3]; 0.505 (inactive) in [4]; 0.627 (inactive) in experiment [5]; 0.402 (inactive) in experiment [6]; -0.546 in experiment [7]. Besides, the z-score in experiment [8] is 0.561 (inactive); in [9] it was 0.568 (inactive); in [10], 1.2; in experiment [11] it was -0.379; in experiment [12], 0.116; in experiment [13], -0.814. Also, the z-score in experiment [14] is -0.517; in [15], -0.781; in experiment [16], 0.217; in experiment [17] it was -0.423 (inactive); in [18], -0.00892; in [19], 0.389. Further, in [20], the z-score was -0.0655 (inactive). Moreover, the composite z-score in experiment [2] is -0.295.
With `COCCOC(=O)N1C(=O)[C@@]2(c3cc(C#CCC(C(=O)OC)C(=O)OC)ccc31)[C@H](c1ccc(O)cc1)N1[C@H](c3ccccc3)[C@H](c3ccccc3)OC(=O)[C@H]1[C@@H]2C(=O)Nc1nc2ccccc2s1`, the z-score in experiment [1] was 0.306 (inactive); in [3], 2.75 (inactive); in experiment [4], 0.666 (inactive); in experiment [5], 0.34 (inactive); in [6], 0.802 (inactive); in [7] it was -0.286. The z-score in experiment [8] is 1.1 (inactive); in experiment [9], -1.09 (inactive); in [10] it was 0.698; in experiment [11] it was -0.451; in experiment [12] it was 0.982; in [13], -0.0867. Also, the z-score in [14] is 0.121; in [15], -0.6; in [16], -1.18; in [17], -1.98 (inactive); in experiment [18], -0.164; in [19], 0.0358. Besides, the z-score in experiment [20] is 0.066 (inactive). The compound further showed a composite z-score in experiment [2] of 0.251.

(Values after PubChem BioAssay.)
